Source: PubChem BioAssay
ELG1 genotox: induces genotoxicity in HEK293T cells with luciferase-tagged ELG1. HEK293T ELG1-luciferase reporter, luminescence, 16 h. Potency, µM (top dose mostly 46 µM), for inactives: at the top dose activity change, positive = activation, hits mostly activators. 330,000 compounds, 1.3% hits; note: % of control where 0% means no effect; nearly all actives have a fitted effect of over 60% in size
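Genotoxicity was scored as increased ELG1-luciferase reporter signal, measured by ONE-Glo luminescence (30 min, room temperature). Compound or vehicle exposure of the HEK293T reporter cells lasted 16 hr at 37°C.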
NPC1 promoter act: activators of NPC1 promoter; Huh7 NPC1 promoter luciferase reporter, 24 h; Potency, µM (top dose mostly 9.22 µM), inactives show at the highest dose activation, usual class: activators; 320,000 compounds, 2.4% hits; AID 485313; note: % of control where 0% means no effect; nearly all actives have a fitted effect of over 60% in size
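Luminescence from an NPC1 promoter-driven luciferase reporter in stably transfected Huh7 cells was measured after 24 h compound treatment at 37 °C, followed by 10 min ambient incubation with luciferase detection reagent.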
Rab9 prom act: activators of Rab9 promoter | Huh7 Rab9 promoter-luciferase reporter, luminescence, 24 h | Potency, µM (series often up to 9.22 µM), for the others: at the highest dose activation, negative = inhibition, usual class: activators | 320,000 compounds, 2.8% hits | AID 485297; note: % of control where 0% means no effect; nearly all actives have a fitted effect of over 60% in size
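Rab9 promoter-driven luciferase in stably transfected Huh7 cells; 1500 cells/well rested 2 h, exposed to compound in DMSO for 24 h at 37 °C, 5% CO2. Luminescence read 10 min after adding luciferase reagent at ambient temperature.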
SMN2 splice up: enhancers of SMN2 splice variant expression. HEK293 SMN2-luciferase splicing reporter, luminescence, 30-36 h. Potency, µM (doses to about 46.1 µM), for the others: top-dose activity change, positive = activation, usual class: activators. 210,000 compounds, 2.8% hits. AID 1458; note: % of control where 0% means no effect; nearly all actives have a fitted effect of over 55% in size
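qHTS luciferase splicing reporter: luminescence rises when SMN2 exon 7 is included in transfected HEK293 cells. Compound exposure lasted 30-36 h at 37C, with 4.5 mM final sodium butyrate as control, followed by a ONE-Glo read.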
KinaseGlo FLuc: counter-screen: inhibitors of Kinase-Glo firefly luciferase | Q27757 | Kinase-Glo luciferase, ATP luminescence, 8 min | Potency, µM (highest dose often 38.3 µM), for the others: top-dose activity change, negative = inhibition, hits mostly inhibitors | 200,000 compounds, 0.28% hits; note: % is set by controls: 0 for no effect and ±100 for the full control effect; nearly all actives have a fitted effect of over 60% in size
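Inhibition of Kinase-Glo luciferase light generation was assessed at 10 uM ATP in pH 7.2 imidazole buffer, with luminescence measured after eight minutes at ambient temperature.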
FLuc counter: counter-screen for miR-21 project: firefly luciferase inhibitors or activators. 360,000 compounds, 6.9% hits. AID 588342. purified FLuc, Km substrates, luminescence inhibition. Potency, µM (titrated, usually from 57.5 µM), without a hit: at the top dose activity change, negative = inhibition, hits mostly inhibitors;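 note: plate controls were vehicle for no effect and reference inhibitor for full effect; nearly all actives have a fitted effect of over 55% in size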
Target sequence (P08659 whole entry, looked up): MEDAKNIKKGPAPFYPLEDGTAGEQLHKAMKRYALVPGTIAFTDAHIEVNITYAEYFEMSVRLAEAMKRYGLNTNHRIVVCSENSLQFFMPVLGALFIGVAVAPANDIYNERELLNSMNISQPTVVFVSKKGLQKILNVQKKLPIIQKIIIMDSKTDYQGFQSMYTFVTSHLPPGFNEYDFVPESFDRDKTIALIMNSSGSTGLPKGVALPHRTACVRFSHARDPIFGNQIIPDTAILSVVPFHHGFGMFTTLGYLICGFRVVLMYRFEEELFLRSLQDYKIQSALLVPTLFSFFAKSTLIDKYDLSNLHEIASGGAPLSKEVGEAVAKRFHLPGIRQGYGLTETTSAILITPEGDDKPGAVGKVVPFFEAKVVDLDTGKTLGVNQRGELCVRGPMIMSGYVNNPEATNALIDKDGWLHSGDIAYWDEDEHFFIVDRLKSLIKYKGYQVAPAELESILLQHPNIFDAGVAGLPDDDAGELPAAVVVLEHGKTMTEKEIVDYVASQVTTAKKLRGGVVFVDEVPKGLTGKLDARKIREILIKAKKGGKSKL
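Purified P. pyralis luciferase (10nM final) with 10uM D-luciferin and 10uM ATP (Km levels) in 50mM Tris acetate pH 7.5, 10mM Mg acetate, 0.01% Tween-20, 0.05% BSA; qHTS 6-point titration, ~60 µM downward; luminescence read.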
The depositor's hits bear a star; [ ] = another dose, or the depositor's remark. Shown are actives, neighbours in structure and some others; about 7.5% of the full set was active somewhere. Calls come from the whole dose curve; as a rule, active = well fitted curve in the direction sought with a large enough effect; inconclusive = small, poorly fitted or top-dose-only effect, or another doubt; inactive = no such curve, though single readings can be large; an effect the other way counts as inactive or inconclusive. Potency is the fitted concentration of half-maximal effect.

COCCN(CC(=O)Nc1cccc(C)c1C)C(=O)Cn1c(=O)cnc2ccccc21 was read as ELG1 genotox 3.2%, NPC1 promoter act -1.5%, Rab9 prom act -8.4% and FLuc counter 0.4%.
COc1ccc(CCNC(=O)c2ccc3c(c2)nc2n3CCC(C)C2)cc1OC (stereo unspecified) was read as FLuc counter -10.4%.
For CCN(Cc1nc2ccccc2c(=O)[nH]1)C(=O)COc1ccccc1Cc1ccccc1 the results were ELG1 genotox -6.8%, NPC1 promoter act -4.7%, Rab9 prom act -9.3% and FLuc counter 1.2%.
Screening Cc1cc2cc(CCNC(=O)c3cccc([N+](=O)[O-])c3)c(=O)[nH]c2cc1C returned ELG1 genotox -9.5%, NPC1 promoter act -5.4%, Rab9 prom act -1.6%, SMN2 splice up -24.5%, KinaseGlo FLuc -1.1% and FLuc counter 2.1%.
Screening COc1ccc(-c2cc(C(=O)O)nc3ccc4ccccc4c23)cc1OC returned ELG1 genotox 4.6%, NPC1 promoter act 9.7%, Rab9 prom act 2.8%, SMN2 splice up 14.9%, KinaseGlo FLuc 8.6% and FLuc counter 4.26µM*.
`COc1ccc(C(=O)Nc2cccc(OC(=O)c3ccco3)c2)cc1` gave ELG1 genotox 4.61µM*, NPC1 promoter act inconclusive, Rab9 prom act inconclusive and FLuc counter 13.5µM*.
`O=C(Nc1ccccc1)Nc1ccc(C(=O)N2CCCC2)cc1` gave ELG1 genotox inconclusive, NPC1 promoter act 0.562µM*, Rab9 prom act 0.355µM*, SMN2 splice up 6.31µM*, KinaseGlo FLuc 6.31µM* and FLuc counter 2.39µM*.
Screening COc1ccc(S(=O)(=O)N(C)C[C@H]2Oc3ccc(NC(=O)NC4CCCCC4)cc3C(=O)N([C@H](C)CO)C[C@@H]2C)cc1 returned ELG1 genotox -1.8%.
For CCC1CCc2sc(C(=O)NNC(=O)c3ccncc3)cc2C1 (stereo unspecified) the results were ELG1 genotox -0.5%, NPC1 promoter act 1.0%, Rab9 prom act -4.1% and FLuc counter 16.9µM*.
`O=C(Nc1ccccn1)c1onc2c1CCCC2` gave ELG1 genotox inconclusive, NPC1 promoter act 0.355µM*, Rab9 prom act 0.398µM*, SMN2 splice up 0.708µM*, KinaseGlo FLuc 12.6µM* and FLuc counter 0.757µM*.
Screening COc1ccc(N2C(=O)c3ccccc3NC2(C)C)cc1 returned ELG1 genotox -1.6%, NPC1 promoter act inconclusive, Rab9 prom act inconclusive, SMN2 splice up 8.91µM*, KinaseGlo FLuc 0.2% and FLuc counter -2.5%.
COc1ccc(S(=O)(=O)N2CCCCC2)cc1NC(=O)CCNC(=O)c1ccco1 was read as ELG1 genotox 1.4%, NPC1 promoter act -4.5%, Rab9 prom act -4.0% and FLuc counter 6.8%.
CCCn1c(=O)c(C(=O)N/N=C/c2ccccc2F)c(O)c2ccccc21 was read as ELG1 genotox inconclusive, NPC1 promoter act inconclusive, Rab9 prom act 2.24µM*, SMN2 splice up 12.6µM*, KinaseGlo FLuc -1.2% and FLuc counter -6.6%.
`Cc1ccc(-c2nnc(Nc3ccc(O)cc3)c3ccccc23)cc1S(=O)(=O)NC(C)(C)CO` gave SMN2 splice up 3.3% and FLuc counter 19µM*.
C/C(=N\NC(=O)c1ccccc1F)c1cccc(NC(=O)c2ccccc2)c1 was read as ELG1 genotox inconclusive, NPC1 promoter act 23.6%, Rab9 prom act 11.1% and FLuc counter 2.69µM*.
`COc1ccc(N2C(=O)c3ccccc3NC23CCC(C)CC3)cc1` (stereo unspecified) gave ELG1 genotox inconclusive, NPC1 promoter act 2.51µM*, Rab9 prom act 2.24µM*, SMN2 splice up 10µM*, KinaseGlo FLuc -3.6% and FLuc counter inconclusive.
`Cc1ccc(O)c(C=Nc2ccc3[nH]ncc3c2)c1` gave ELG1 genotox -3.0%, NPC1 promoter act 4.6%, Rab9 prom act -5.6%, SMN2 splice up 22.5%, KinaseGlo FLuc -3.5% and FLuc counter 19µM*.
For Cc1cc(C)cc(N(CCC(=O)Nc2nnc(C)s2)S(=O)(=O)c2ccc(Cl)cc2)c1 the results were ELG1 genotox -0.3%, NPC1 promoter act -7.2%, Rab9 prom act 0.5%, SMN2 splice up -5.0%[1.84 µM], KinaseGlo FLuc -3.2% and FLuc counter 0.4%.
Screening Cc1ccc(C(=O)CNc2cccc(Cl)c2)cc1 returned ELG1 genotox inconclusive, NPC1 promoter act 10.3%, Rab9 prom act inconclusive, SMN2 splice up 3.2%, KinaseGlo FLuc -3.9% and FLuc counter 2.69µM*.
For Nc1nc(CSc2ncn(-c3ccccc3)n2)cs1 the results were ELG1 genotox inconclusive, NPC1 promoter act 2µM*, Rab9 prom act 1.26µM*, SMN2 splice up 15.8µM*, KinaseGlo FLuc -0.8% and FLuc counter 10.7µM*.
Screening COc1ccc(C(=O)Oc2cc(/C=N/NC(N)=S)ccc2OC)cc1 returned ELG1 genotox 1.8%, NPC1 promoter act -5.0%, Rab9 prom act -5.7%, SMN2 splice up 9.3%, KinaseGlo FLuc -6.7% and FLuc counter -13.5%.
Cc1ccccc1C(C)NC(=O)COC(=O)Cn1cc(C(F)(F)F)ccc1=O (stereo unspecified) was read as ELG1 genotox -0.3%, NPC1 promoter act -2.7%, Rab9 prom act -8.2% and FLuc counter -0.6%.
`Brc1ccc2nc(-c3cccs3)c(NCC3CCCO3)n2c1` (stereo unspecified) gave ELG1 genotox -8.1%, NPC1 promoter act inconclusive, Rab9 prom act 26.9%, KinaseGlo FLuc -7.1% and FLuc counter 12µM*.
For CC(C)c1c(C(=O)N/N=C/c2ccc(C(F)(F)F)cc2)nnn1-c1nonc1N the results were ELG1 genotox 6.2%, NPC1 promoter act -0.3%, Rab9 prom act -4.2% and FLuc counter 16.9µM*.
COc1ccc(NC(=O)CC(C)S(=O)(=O)c2cc3c(cc2C)NC(=O)CO3)cc1OC (stereo unspecified) was read as FLuc counter -6.0%.
For CN(C)c1ccc(/C=C(/NC(=O)c2ccccc2Cl)C(=O)NCCN2CCOCC2)cc1 the results were ELG1 genotox -1.4%[9.26 µM], NPC1 promoter act -5.5%, Rab9 prom act 2.5% and FLuc counter -8.9%.
Cc1ccccc1S(=O)(=O)Oc1ccc2ccc(O)cc2c1 was read as ELG1 genotox 8.2%, NPC1 promoter act 26.4%, Rab9 prom act -3.3% and FLuc counter 16.9µM*.
Screening O=C(Nc1ccc(NC(=O)c2ccco2)cc1)c1ccc2c(c1)OCO2 returned ELG1 genotox inconclusive, NPC1 promoter act 3.6%, Rab9 prom act 7.1%, SMN2 splice up 11.6%, KinaseGlo FLuc inconclusive and FLuc counter 0.1%.
For Cc1ccccc1NC(=O)COc1ccc2oc3c(c2c1)CCCC3 the results were SMN2 splice up -2.0% and FLuc counter -1.6%.
For COc1ccc(NC(=O)C(=O)c2cn(CC(=O)N3CCCC3)c3ccccc23)cc1OC the results were ELG1 genotox -12.1%, NPC1 promoter act -11.2%, Rab9 prom act 4.2% and FLuc counter inconclusive.
For COc1ccc(C(=O)N=c2sc3c(C)ccc(OC)c3n2C)cc1 the results were ELG1 genotox 0.461µM*, NPC1 promoter act inconclusive, Rab9 prom act inconclusive, SMN2 splice up 3.98µM*, KinaseGlo FLuc 12.6µM* and FLuc counter 0.601µM*.
